From PubChem BioAssay
IMPase inh: membrane-permeable compound that blocks inositol monophosphatase | P97697 | CHO-M1 cells, IP1 accumulation, HTRF TR-FRET ratio | inhibition (IP1 accumulation), % at 46.1 µM | 120,000 tested, under 10 active | AID 901; active means well fitted curve in the direction sought with a large enough effect in the signal ratio, not every such curve was filed as active; inconclusive means small, poorly fitted or top-dose-only effect, or a change in a side signal; inactive means no such curve, though single readings can be large or run the other way; the % refers to the signal ratio;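 further: cells stimulated with carbachol in lithium chloride buffer; plate controls were DMSO basal wells for no effect and reference inhibitor wells for full effect; higher means more IMPase inhibition seen as more IP1 and lower FRET ratio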
Target sequence (P97697 whole entry, looked up): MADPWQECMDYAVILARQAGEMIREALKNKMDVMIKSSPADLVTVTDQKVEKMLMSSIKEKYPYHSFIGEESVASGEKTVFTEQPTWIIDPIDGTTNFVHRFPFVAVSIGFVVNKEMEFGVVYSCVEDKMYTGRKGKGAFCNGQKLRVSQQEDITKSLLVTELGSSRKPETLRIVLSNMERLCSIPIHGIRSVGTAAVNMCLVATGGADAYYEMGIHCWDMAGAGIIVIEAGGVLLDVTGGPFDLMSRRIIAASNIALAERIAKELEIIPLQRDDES
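Carbachol-driven Gq signalling in CHO-M1 cells (2000/well) generates IP1. Compounds that block IMPase raise IP1 and so reduce the FRET signal from Eu-anti-IP1 and d2-IP1 after a 10 min room-temperature lysis.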
LMNA splice mod: changes lamin A minigene splicing in HeLa cells; HeLa LMNA splicing GFP/RFP minigene ratio, 48 h; Potency, µM (titrated, usually from 46.1 µM), without a hit: at the highest dose ratio change, negative = inhibition, hits mostly inhibitors; 200,000 compounds, 0.01% hits; active means well fitted inhibition curve with a large enough effect in the signal ratio, with a control signal flat, not every such curve was filed as active; inconclusive means small, poorly fitted or top-dose-only effect, or effect the other way, or a change in a side signal; the % refers to the signal ratio; further: potency means the concentration at half of the fitted maximal effect
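S3 HeLa cells stably expressing lamin A-EGFP splicing minigene plus DsRed2, 600 cells/well, 48 h compound exposure at 37C. Laser-scanning cytometry; analysed as GFP (500-530 nm)/RFP (575-640 nm) total intensity ratio; 0.5% DMSO vehicle.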
PNC assembly inh: blocks assembly of the perinucleolar compartment; PC3M PTB-GFP, PNC prevalence imaging, 16 h; stronger effect = lower value; activity change (PNC), negative = inhibition, % at 10 µM; 140,000 compounds, 3.1% hits;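 active means readout at or below -70, meaning at least 70% loss of cells showing the perinucleolar compartment, a nuclear body marking cancer cells; inconclusive means readout between -30 and a set limit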;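 further: plate controls were DMSO wells for no effect and camptothecin positive control wells for full effect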
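Compounds are pinned in duplicate onto adhered PC3M cells stably expressing GFP-tagged PTB and incubated 16 h at 37 C. Cells are then fixed, nuclei stained with Hoechst, and PNC-positive cells counted.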
The depositor's hits bear a star; ? = inconclusive; nt = no result shown; [ ] = another dose, or the depositor's remark. This is one part of a sample in which hits are shown more often than they occur. Unless noted, on the % scale 0 is the no-effect control and ±100 the full control effect.

SMILES | IMPase inh | LMNA splice mod | PNC assembly inh
O=C(O)c1cccc(N2C(=O)c3cccnc3C2=O)c1 | 8 | 0% | -100*
CCc1ccc(OCC(=O)N(C)CCC#N)c(Br)c1 | 0 | 8% | -91*
COc1ccc(CCNC(=O)Cc2ccc(OCc3ccccc3)c(OC)c2[N+](=O)[O-])cc1OCc1ccccc1 | 13 | ? | -101*
CCOc1ccc(N2CC(NC(=O)c3ccco3)CC2=O)cc1 (stereo not given) | nt | 10%[46 µM] | nt
Cc1ccc(NC(=O)Nc2nnc(SCC(=O)N3CCCCC3)s2)cc1 | nt | -15%[46 µM] | nt
NC(=O)c1cc2ccccc2o/c1=N\NC(=O)c1ccco1 | 7 | -8% | -119*
Cc1noc(C)c1C(=O)N1CCN(Cc2ccccc2)CC1 | 1 | 6% | -9
O=C(CC(=O)NC1CCCCC1)N/N=C/c1cccc2ccccc12 | 7[1.84 µM] | -9% | -86*
N#Cc1ccc(C(c2nnnn2C2CCCC2)N2CCC(Cc3ccccc3)CC2)cc1 (stereo not given) | -11 | 3% | 52
c1ccc(C(c2ccccc2)N2CCN(Cc3nnnn3C3CCCC3)CC2)cc1 | 1 | ? | -82*
Cc1cc2ccccc2n1CCNC(=O)COc1ccccc1 | -3 | -9% | -103*
O=C(c1cnc(N2CCOCC2)c2ccccc12)N1CCN(c2ccccc2)CC1 | nt | 4%[46 µM] | nt
CCc1cc(=O)oc2cc(C)cc(OCC(=O)C(C)(C)C)c12 | nt | -25%[46 µM] | nt
CCOc1ccc(C)cc1S(=O)(=O)N1CCCCC1 | -3 | 7% | 48
Cc1ccc(-c2cc(C(=O)OCC(=O)Nc3cc(C)on3)c3ccccc3n2)c(C)c1 | 8 | 6% | -82*
Cc1ccc(NC(=O)CSc2nnc(CNC(=O)c3c(F)cccc3Cl)o2)cc1 | 5 | 9% | -91*
COCCNC(=O)Cn1cc(S(=O)(=O)Cc2ccccc2Cl)c2ccccc21 | nt | 13%[46 µM] | nt
CCC1CN(C(=O)Nc2ccccc2C(F)(F)F)c2ccccc2S1 (stereo not given) | nt | 1%[46 µM] | nt
S=c1[nH]nc(-c2cccnc2)n1-c1ccccc1 | 6 | -1% | -88*
CCC1CN(C(=O)Nc2ccccc2F)c2cc(C)ccc2O1 (stereo not given) | nt | 2%[46 µM] | nt
COc1ccc(CNC(=O)CN(CCC(C)C)S(=O)(=O)c2ccc3c(c2)OCCO3)cc1 | nt | ? | 27
CO[C@@H]1C=CO[C@]2(C)Oc3c(C)c(O)c4c(O)c(c(C=NN5CCN(C)CC5)c(O)c4c3C2=O)NC(=O)C(C)=CC=C[C@H](C)[C@H](O)[C@H](C)[C@H](O)[C@H](C)[C@H](OC(C)=O)[C@H]1C | -1[20.6 µM] | -9% | nt
Nc1ccc(CC2SC(=O)NC2=O)cc1 (stereo not given) | -1 | -9% | -24
COc1ccc(C(=O)Nc2cc(OC)nc(OC)n2)cc1 | -6 | -13% | -81*
COCCCN=C1NN=C(c2cc(C)n(Cc3ccco3)c2C)CS1 | nt | ? | -108*
SMILES | IMPase inh | LMNA splice mod | PNC assembly inh
COC(=O)Nc1ccc(OCc2ccccc2)cc1 | -15 | -4% | 35
COc1cc(NC(=O)C(Cc2ccccc2)NS(=O)(=O)c2cccs2)cc(OC)c1 (stereo not given) | nt | -11%[46 µM] | nt
Nc1nn(-c2ccccc2)c(N)c1N=Nc1ccccc1 | nt | ? | -20
Cn1nc(CC(=O)Nc2ncc(Br)s2)c2ccccc2c1=O | -5 | ? | -119*
CCc1ccc(C2C(C(=O)Nc3ccccc3OC)=C(C)Nc3c(C(=O)Nc4ccc(C)cc4)cnn32)cc1 (stereo not given) | nt | 4%[46 µM] | nt
O=S(=O)(c1ccc(N2CCOCC2)cc1)N1CCOCC1 | -10 | 11% | 1
C/C(Cn1cnc([N+](=O)[O-])n1)=N\NC(=O)c1cccc(F)c1 | 2 | -2% | -88*
CCCCNCc1cc(OCC)c(OCC(N)=O)cc1Br | -4 | 16% | -25
Cc1sc(NC(=O)c2cccs2)c(C(=O)OC(C)C)c1C | -3 | 2% | -100*
Cc1cc(C)n(-c2nc3ccccc3nc2N2CCC(C)CC2)n1 | 13 | -10% | -24
O=C(O)c1cccc(NC(=O)c2ccc3c(c2)C(=O)N(CC2CCCO2)C3=O)c1 (stereo not given) | -7 | 3% | ?
CCCn1nnc(NC(=O)c2ccc(Br)cc2)n1 | 1 | 9% | ?
O=C(CSc1nnc(CNC(=O)c2c(F)cccc2Cl)o1)Nc1ccccc1F | 13 | nt | nt
Nc1nnc(Cc2ccc(Cl)c(Cl)c2)s1 | -7 | -2% | -20
CC(C)Oc1cccc(C(=O)Nc2ccccc2N2CCOCC2)c1 | 0 | -3% | 5
Cc1cc(Br)c(NC(=O)CCl)c(Br)c1 | nt | ? | -89*
CCN(CC)c1ccc(/C=N/Nc2nc3ccccc3[nH]2)c(O)c1 | 6 | ? | ?
COc1ccc([N+](=O)[O-])cc1CSc1nnc(NC(C)=O)s1 | nt | 4%[46 µM] | nt
CCCCNCc1cc(OC)c(OCC(N)=O)cc1Br | -3 | ? | -100*
